Experimental data reported in PubChem BioAssay (NCATS).
Records with an inconclusive call do not appear. Active and inactive are the calls of the source. The call rests on the fitted dose curve; in most records, active means well fitted curve in the direction sought with a large enough effect; inconclusive means small, poorly fitted or top-dose-only effect, or another doubt; inactive means no such curve, though single readings can be large; an effect the other way counts as inactive or inconclusive.

How the values were obtained:
[1] = Dual reporter qHTS for antagonist of Pregnane X Receptor (hPXR) against the NCATS DSHEA and TCM libraries: Fluorescence Readout (AID 1920061)
Summary of the method: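 Rifampicin-stimulated (2 uM final) hPXR-luciferase HepG2 cells were treated for 24 h with DSNP/TCM substances. Viability came from CellTiter-Fluor fluorescence, reporter activity from ONE-Glo luminescence.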

[2] = qHTS profiling for inhibitors of Plasmodium falciparum proliferation (AID 504749); further: nearly all actives have a fitted effect of over 60% in size; settings: P. falciparum in erythrocytes, SYBR Green DNA, 72 h; series mostly up to 28.7 µM
Summary of the method: (§1)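 Fluorescence of SYBR Green-bound parasite DNA, read at 485/535 nm, served as the growth measure. Infected erythrocytes were cultured with compound 72 h; artemisinin (0.29 uM) and DMSO wells defined the normalization range.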

3D7 = experiment: as above; settings: P. falciparum in erythrocytes, SYBR Green DNA, 72 h; series mostly up to 28.7 µM
Summary of the method: as §1

7G8 = experiment: as above; settings: P. falciparum in erythrocytes, SYBR Green DNA, 72 h; series mostly up to 28.7 µM
Summary of the method: as §1

AA1029 = experiment: as above; settings: P. falciparum in erythrocytes, SYBR Green DNA, 72 h; series mostly up to 28.7 µM
Summary of the method: as §1

AS120 = experiment: as above; settings: P. falciparum in erythrocytes, SYBR Green DNA, 72 h; series mostly up to 28.7 µM
Summary of the method: as §1

ATS189 = experiment: as above; settings: P. falciparum in erythrocytes, SYBR Green DNA, 72 h; series mostly up to 28.7 µM
Summary of the method: as §1

ATS95 = experiment: as above; settings: P. falciparum in erythrocytes, SYBR Green DNA, 72 h; series mostly up to 28.7 µM
Summary of the method: as §1

C2A = experiment: as above; settings: P. falciparum in erythrocytes, SYBR Green DNA, 72 h; series mostly up to 28.7 µM
Summary of the method: as §1

CP185 = experiment: as above; settings: P. falciparum in erythrocytes, SYBR Green DNA, 72 h; series mostly up to 28.7 µM
Summary of the method: as §1

CP191 = experiment: as above; settings: P. falciparum in erythrocytes, SYBR Green DNA, 72 h; series mostly up to 28.7 µM
Summary of the method: as §1

CP192 = experiment: as above; settings: P. falciparum in erythrocytes, SYBR Green DNA, 72 h; series mostly up to 28.7 µM
Summary of the method: as §1

CP194 = experiment: as above; settings: P. falciparum in erythrocytes, SYBR Green DNA, 72 h; series mostly up to 28.7 µM
Summary of the method: as §1

CP201 = experiment: as above; settings: P. falciparum in erythrocytes, SYBR Green DNA, 72 h; series mostly up to 28.7 µM
Summary of the method: as §1

CP203 = experiment: as above; settings: P. falciparum in erythrocytes, SYBR Green DNA, 72 h; series mostly up to 28.7 µM
Summary of the method: as §1

CP211 = experiment: as above; settings: P. falciparum in erythrocytes, SYBR Green DNA, 72 h; series mostly up to 28.7 µM
Summary of the method: as §1

CP215 = experiment: as above; settings: P. falciparum in erythrocytes, SYBR Green DNA, 72 h; series mostly up to 28.7 µM
Summary of the method: as §1

CP217 = experiment: as above; settings: P. falciparum in erythrocytes, SYBR Green DNA, 72 h; series mostly up to 28.7 µM
Summary of the method: as §1

CP237 = experiment: as above; settings: P. falciparum in erythrocytes, SYBR Green DNA, 72 h; series mostly up to 28.7 µM
Summary of the method: as §1

Measured: outcome

O=C(OCC1=C[C@@H](O)[C@@H]2C=CO[C@@H](O[C@@H]3O[C@H](CO)[C@@H](O)[C@H](O)[C@H]3O)[C@H]12)c1ccc(O)cc1
inactive: [1]

CC(=O)O[C@@H]1C[C@@H](C)[C@](O)(CCC2=CC(=O)OC2)[C@@]2(C)CCCC(C)(C)C12 (some centres not stated)
inactive: [1]

CCOC(=O)C(CCc1ccccc1)NC(C)C(=O)N1Cc2ccccc2CC1C(=O)O (configuration not stated)
not listed: [1]
inactive: all other assays above

CCc1cccc2c3c([nH]c12)[C@@](CC)(CC(=O)O)OCC3
not listed: [1] | ATS189
inactive: all other assays above
